Laboratory results published in PubChem BioAssay.
For some assays here: Entries with a potency or affinity are not part of this list. Activity calls are given as the source filed them. Unless noted, no rule for the calls is given here.

Key:
[1] = antimalarial activity against Dd2 strain (AID 2302;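 active = growth inhibition above 50% at the single 2 µM test dose, taken to imply half-maximal potency below 2 µM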;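 also: 0% = DMSO untreated growth and 100% = chloroquine plus artemisinin killed control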); details: P. falciparum Dd2 in RBCs, LDH growth readout, 72 h; at 2 µM; stronger effect = higher value
[2] = HepG2 cytotoxicity, primary screen, cytotoxicity control for P. falciparum antimalarial project, cell-based, ATP luminescence (AID 2303;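 active = inhibition above 50%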;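 also: 0% = DMSO wells and 100% = digitonin-killed cells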); details: HepG2 viability, 24-48 h, at 10 µM, stronger effect = higher value
[3] = target: L-lactate dehydrogenase (Plasmodium falciparum (isolate CDC / Honduras)) (UniProt Q27743); assay: PfLDH activity inhibition – cell lysate, 3D7 strain, counter-screen for P. falciparum growth inhibition project (AID 2304);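 also: 0% = vehicle and 100% = reference inhibitor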; details: P. falciparum 3D7 crude extract, LDH APAD/NBT absorbance; at 2 µM; stronger effect = higher value
[4] = inhibition of 3D7 malaria parasite growth – strain 3D7 (AID 2306);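 also: 0% = DMSO wells and 100% = chloroquine plus artemisinin control wells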; details: P. falciparum 3D7 erythrocytic growth, LDH absorbance, 72 h; at 2 µM; stronger effect = higher value
[5] = target: Calcium-dependent protein kinase 1 (Plasmodium falciparum (isolate 3D7)) (UniProt P62344); assay: PfCDPK1 kinase inhibitors, biochemical, TCAMS library (AID 1159585; cut-off not given, nearly all actives have IC50 up to about 0.98 µM;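 also: inhibitors leave more ATP so luminescence rises with inhibition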); details: recombinant PfCDPK1, Kinase-Glo ATP depletion luminescence
[6] = target: Plasmodium falciparum protein kinase 6 (PK6, PF3D7_1337100) (UniProt Q8IDW1); assay: PfPK6 kinase inhibitors, biochemical, TCAMS library (AID 1159586); details: recombinant PfPK6, Kinase-Glo ATP depletion luminescence
[7] = target: Protein kinase 7 (PK7), Plasmodium falciparum 3D7 (PF3D7_0213400) (UniProt Q7YTF7); assay: inhibition of Plasmodium PK7 catalytic activity – biochemical, TCAMS antimalarial set, Kinase-Glo luminescence (AID 1159587); details: recombinant PfPK7, Kinase-Glo ATP depletion luminescence
[8] = target: Calcium-dependent protein kinase 4 (Plasmodium falciparum (isolate 3D7)) (UniProt Q8IBS5); assay: PfCDPK4 kinase inhibitors, biochemical, TCAMS library (AID 1159588; cut-off not given, nearly all actives have IC50 up to about 0.91 µM); details: recombinant PfCDPK4, Kinase-Glo ATP depletion luminescence
Calcium-dependent protein kinase 4 (Plasmodium falciparum (isolate 3D7)), sequence (Q8IBS5 whole entry, looked up): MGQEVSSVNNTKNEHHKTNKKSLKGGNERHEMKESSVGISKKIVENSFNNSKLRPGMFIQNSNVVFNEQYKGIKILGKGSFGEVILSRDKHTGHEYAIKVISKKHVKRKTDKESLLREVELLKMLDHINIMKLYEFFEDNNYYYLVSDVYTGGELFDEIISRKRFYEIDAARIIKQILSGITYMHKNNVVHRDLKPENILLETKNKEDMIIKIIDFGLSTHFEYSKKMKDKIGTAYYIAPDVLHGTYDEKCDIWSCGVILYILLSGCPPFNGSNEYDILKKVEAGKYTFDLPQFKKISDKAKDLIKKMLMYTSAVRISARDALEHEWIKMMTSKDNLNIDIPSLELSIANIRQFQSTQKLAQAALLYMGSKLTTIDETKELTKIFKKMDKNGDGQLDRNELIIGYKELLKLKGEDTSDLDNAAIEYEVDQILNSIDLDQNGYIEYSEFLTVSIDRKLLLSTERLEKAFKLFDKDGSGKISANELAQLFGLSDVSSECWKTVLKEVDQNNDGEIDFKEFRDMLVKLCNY

Protein kinase 7 (PK7), Plasmodium falciparum 3D7 (PF3D7_0213400), sequence (Q7YTF7 1-343): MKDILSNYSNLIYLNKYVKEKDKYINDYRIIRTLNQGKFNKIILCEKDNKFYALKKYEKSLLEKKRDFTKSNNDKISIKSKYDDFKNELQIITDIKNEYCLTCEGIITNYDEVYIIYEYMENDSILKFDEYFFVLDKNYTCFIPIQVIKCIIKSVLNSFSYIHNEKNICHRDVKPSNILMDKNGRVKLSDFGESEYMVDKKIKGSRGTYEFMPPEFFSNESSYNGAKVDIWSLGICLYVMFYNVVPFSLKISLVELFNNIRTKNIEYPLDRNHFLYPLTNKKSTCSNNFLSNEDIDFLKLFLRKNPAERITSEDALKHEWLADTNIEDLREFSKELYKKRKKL
L-lactate dehydrogenase (Plasmodium falciparum (isolate CDC / Honduras)), sequence (Q27743 whole entry, looked up): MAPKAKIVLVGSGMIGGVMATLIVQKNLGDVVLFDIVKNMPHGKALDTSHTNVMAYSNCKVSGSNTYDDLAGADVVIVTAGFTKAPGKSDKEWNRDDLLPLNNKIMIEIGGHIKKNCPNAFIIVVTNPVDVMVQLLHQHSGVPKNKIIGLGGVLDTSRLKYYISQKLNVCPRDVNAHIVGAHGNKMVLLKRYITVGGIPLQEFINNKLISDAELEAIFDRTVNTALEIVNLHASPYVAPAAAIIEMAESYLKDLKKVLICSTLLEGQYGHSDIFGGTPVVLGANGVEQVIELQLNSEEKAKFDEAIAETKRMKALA
Plasmodium falciparum protein kinase 6 (PK6, PF3D7_1337100), sequence (Q8IDW1 1-305): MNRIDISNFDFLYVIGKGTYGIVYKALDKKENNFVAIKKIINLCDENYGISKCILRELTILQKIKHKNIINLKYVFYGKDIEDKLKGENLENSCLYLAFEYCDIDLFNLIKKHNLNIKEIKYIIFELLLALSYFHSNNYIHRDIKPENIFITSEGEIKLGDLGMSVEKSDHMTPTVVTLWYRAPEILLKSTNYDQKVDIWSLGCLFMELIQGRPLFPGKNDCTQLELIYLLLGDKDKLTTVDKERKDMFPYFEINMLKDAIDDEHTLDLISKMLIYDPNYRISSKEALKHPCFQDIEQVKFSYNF
Calcium-dependent protein kinase 1 (Plasmodium falciparum (isolate 3D7)), sequence (P62344 whole entry, looked up): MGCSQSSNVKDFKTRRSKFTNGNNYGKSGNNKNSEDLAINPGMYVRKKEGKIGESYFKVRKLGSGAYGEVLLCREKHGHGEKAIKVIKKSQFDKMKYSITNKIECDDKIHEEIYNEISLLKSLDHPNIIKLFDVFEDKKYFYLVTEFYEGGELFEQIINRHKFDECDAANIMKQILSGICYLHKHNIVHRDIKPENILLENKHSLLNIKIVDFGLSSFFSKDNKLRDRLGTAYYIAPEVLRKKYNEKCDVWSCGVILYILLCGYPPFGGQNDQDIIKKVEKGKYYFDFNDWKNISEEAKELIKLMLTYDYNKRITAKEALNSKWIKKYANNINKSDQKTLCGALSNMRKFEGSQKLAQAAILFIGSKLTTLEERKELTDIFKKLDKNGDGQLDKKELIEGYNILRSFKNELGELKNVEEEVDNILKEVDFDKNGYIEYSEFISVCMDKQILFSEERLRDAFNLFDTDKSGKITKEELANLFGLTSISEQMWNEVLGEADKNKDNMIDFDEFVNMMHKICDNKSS

COc1ccc2nccc([C@@H](O)CN3CCC(NC(=O)/C(=C/c4ccccc4)c4ccc(-c5ccccc5)cc4)CC3)c2c1
active: growth inhibition [4] 94%
inactive: growth inhibition [1] 38% | inhibition [2] 4% | inhibition [3] 0% | outcome [5] | outcome [6] | outcome [7] | outcome [8]

O=C(Nc1ccc(-c2ccccc2)s1)N[C@H]1CCN(Cc2ccc(OCCCN3CCCCC3)cc2)C1
active: growth inhibition [4] 102%
inactive: growth inhibition [1] 40% | inhibition [2] 5% | inhibition [3] -6% | outcome [5] | outcome [6] | outcome [7] | outcome [8]

Cc1cc2cc(-c3ccc(CN)cc3)ccc2nc1N
active: growth inhibition [4] 92%
inactive: growth inhibition [1] 8% | inhibition [2] 18% | inhibition [3] 4% | outcome [5] | outcome [6] | outcome [7] | outcome [8]

CC1(C)CCC(C)(C)c2c1ccc(C1CCN(CCCCNC(=O)c3ccc(-c4ccc(Cl)cc4)cc3)CC1)c2O
active: growth inhibition [1] 72% | inhibition [2] 100% | growth inhibition [4] 102%
inactive: inhibition [3] -2% | outcome [5] | outcome [6] | outcome [7] | outcome [8]

CCCN(CCCCNC(=O)c1ccc(-c2cccnc2)cc1)C1CCc2c(O)cccc2C1 (configuration not stated)
active: growth inhibition [4] 87%
inactive: growth inhibition [1] 16% | inhibition [2] -1% | inhibition [3] 0% | outcome [5] | outcome [6] | outcome [7] | outcome [8]

O=C(Nc1ccc(I)cc1)Nc1ccc(Cn2ncc(N3CCCNCC3)c(Cl)c2=O)cc1
inactive: growth inhibition [1] 30% | inhibition [2] 35% | inhibition [3] 0% | outcome [5] | outcome [6] | outcome [7] | outcome [8]
active: growth inhibition [4] 86%

CC(Cc1ccc(NC(=O)c2ccc(CNCCc3ccccc3)cc2)cc1)NCCc1cccc(Cl)c1 (configuration not stated)
active: growth inhibition [1] 99% | inhibition [2] 100% | growth inhibition [4] 100%
inactive: inhibition [3] 0% | outcome [5] | outcome [6] | outcome [7] | outcome [8]

COc1ccc(CNc2nc(NCc3ccccc3)c3cc(OC)c(OC)cc3n2)cc1OC
active: growth inhibition [1] 99% | growth inhibition [4] 103%
inactive: inhibition [2] 24% | inhibition [3] -6% | outcome [5] | outcome [6] | outcome [7] | outcome [8]

Cc1cc(C)n2nc(C(=O)Nc3cc(C(F)(F)F)ccc3N3CCOCC3)nc2n1
inactive: inhibition [2] 2% | inhibition [3] -3% | outcome [5] | outcome [6] | outcome [7] | outcome [8]
active: growth inhibition [1] 91% | growth inhibition [4] 94%

CN1CCN(c2nsc3ccc(-c4ccc(OCCN5CCCC5)cc4)cc23)CC1
inactive: inhibition [3] 6% | outcome [5] | outcome [6] | outcome [7] | outcome [8]
active: growth inhibition [1] 99% | inhibition [2] 57% | growth inhibition [4] 102%

CC(C)(C)N1CCC(N(Cc2ccc(-c3ccc(C(F)(F)F)cc3)cc2)C(=O)Cn2c(CCc3cccc(F)c3F)cc(=O)c3ccccc32)CC1
active: growth inhibition [1] 97% | inhibition [2] 100% | growth inhibition [4] 100%
inactive: inhibition [3] 4% | outcome [5] | outcome [6] | outcome [7] | outcome [8]

CN1CCN(CC(O)CNC(=O)Nc2ccc(Br)cc2)CC1 (configuration not stated)
inactive: inhibition [2] 5% | inhibition [3] -2% | outcome [5] | outcome [6] | outcome [7] | outcome [8]
active: growth inhibition [1] 100% | growth inhibition [4] 100%

O=C1CN(C(=O)CCC2CCCC2)C(c2ccc(F)cc2)c2cc(F)ccc2N1 (configuration not stated)
inactive: inhibition [2] 12% | inhibition [3] -5% | outcome [5] | outcome [6] | outcome [7] | outcome [8]
active: growth inhibition [1] 75% | growth inhibition [4] 100%

Cc1ccc(-c2nnc(Nc3ccc(OCC(N)=O)cc3)c3ccccc23)cc1S(=O)(=O)NCC1CCCO1 (configuration not stated)
inactive: inhibition [2] 0% | inhibition [3] -2% | outcome [5] | outcome [6] | outcome [7] | outcome [8]
active: growth inhibition [1] 70% | growth inhibition [4] 92%

O=C1COC2(CN1C1CCN(Cc3ccc(O)c(Cl)c3)C1)c1ccccc1-c1ccccc12 (configuration not stated)
inactive: inhibition [2] 5% | inhibition [3] 3% | outcome [5] | outcome [6] | outcome [7] | outcome [8]
active: growth inhibition [1] 63% | growth inhibition [4] 93%

CNCc1cccc(-c2ccc3ccnc(N)c3c2)c1
active: growth inhibition [1] 98% | growth inhibition [4] 101%
inactive: inhibition [2] 20% | inhibition [3] 3% | outcome [5] | outcome [6] | outcome [7] | outcome [8]

O=C(/C=C/c1ccc(Cl)c(Cl)c1)NCCCCCN1CCC(NC(=S)Nc2ccc(Cl)cc2Cl)CC1
inactive: growth inhibition [1] 47% | inhibition [3] -1% | outcome [5] | outcome [6] | outcome [7] | outcome [8]
active: inhibition [2] 53% | growth inhibition [4] 99%

Oc1ccc(CCNc2nc(NCCOc3ccccc3-c3ccccc3)nc(N3CCNCC3)n2)cc1
inactive: growth inhibition [1] 17% | inhibition [2] 22% | inhibition [3] -1% | outcome [5] | outcome [6] | outcome [7] | outcome [8]
active: growth inhibition [4] 93%

COc1cccc(C=NNc2cc(C)nc3c(OC)cccc23)c1
active: growth inhibition [1] 58% | growth inhibition [4] 99%
inactive: inhibition [2] 6% | inhibition [3] -6% | outcome [5] | outcome [6] | outcome [7] | outcome [8]
